Measured values as given in the supplement of paper PMC10981050.
“And” between values parts separate entries of the source, which are not always exact repeats. Identical values can stand only once. Counter-ions that a name gives are not always drawn.

Tests used:
Assay in all cases: cell viability relative to vehicle control; higher = less cytotoxic
Conditions in all cases: 10 µM
[1] = test system: K562
How it was run: (§1)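 Four leukaemia lines, as CRISPR-edited mutant clones and isogenic wild-type clones, were tested against Selleck bioactive, kinase and epigenetic probe libraries after removal of identity-inconsistent compounds. Cells were exposed to a single 10 µM dose for 48 h, and CellTiter-Glo luminescence was then read. Viability was calculated relative to the on-plate vehicle control.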

[2] = test system: MARIMO
How it was run: as §1

[3] = test system: MOLM14
How it was run: as §1

[4] = test system: OCI-AML2
How it was run: as §1

| SMILES | cell viability ([1]; SRSF2 genotype: SRSF2 P95H/wt) | cell viability ([1]; SRSF2 genotype: SRSF2 wt/wt) | cell viability ([2]; SRSF2 genotype: SRSF2 P95H/wt) | cell viability ([2]; SRSF2 genotype: SRSF2 wt/wt) | cell viability ([3]; SRSF2 genotype: SRSF2 P95H/wt) | cell viability ([3]; SRSF2 genotype: SRSF2 wt/wt) | cell viability ([4]; SRSF2 genotype: P95H/wt) | cell viability ([4]; SRSF2 genotype: wt/wt) |
| --- | --- | --- | --- | --- | --- | --- | --- | --- |
| CCc1cc(/C(C)=N/OCc2ccc(C3CCCCC3)c(C(F)(F)F)c2)ccc1CN1CC(C(=O)O)C1 [BAF312 (Siponimod)] | 86.8% and 89.2% | 87% | 79.3% | 67.2% | 66.5% | 66.3% | 48.1% | 49.8% |
| O=c1cc(CN2CCOCC2)occ1OCCCCCSc1ccnc2cc(C(F)(F)F)ccc12 | 59.9% and 65.2% | 60.1% | 49.4% | 37.7% | 58.9% | 68.5% | 27.6% | 34.3% |
| O=C(O)Cc1cccc2ccccc12 [Potassium 1-Naphthaleneacetate] | 92.5% and 95.9% | 97% | 97.4% | 97.8% | 90.8% | 95.4% | 103% | 98.8% |
| C=CC(=O)N1CCC(Oc2cc3c(Nc4ccc(Cl)c(Cl)c4F)ncnc3cc2OC)CC1 [Poziotinib (HM781-36B)] | 56% and 63.7% | 65.6% | 71.9% | 72.6% | 53.4% | 58% | 73.7% | 66.7% |
| C[C@H](Nc1ncnc2[nH]cnc12)c1cc2ccc(F)cc2nc1-c1ccccn1 | 90.3% and 89.3% | 91.5% | 81.5% | 85% | 69.2% | 67% | 64.5% | 73.4% |
| O=C(c1ccccc1)c1ccc2n1CCC2C(=O)O (stereo not drawn) [Ketorolac] | 102% and 98.1% | 99.6% | 100% | 102% | 98.2% | 102% | 103% | 108% |
| CC1(C)O[C@H]2CC(=O)OC[C@]23[C@H]2CC[C@@]4(C)[C@H](c5ccoc5)OC(=O)[C@H]5O[C@]54[C@]2(C)C(=O)C[C@@H]13 [Limonin] | 98% and 110% | 109% | 97.3% | 109% | 102% | 109% | 111% | 102% |
| CN1CCC(c2c(O)cc(O)c3c(=O)cc(-c4ccccc4Cl)oc23)C(O)C1 (stereo not drawn) [Flavopiridol (Alvocidib) HCl] | 5.96% and 15.8% | 7.9% | 11.1% | 4.66% | 3.87% | 0.54% | 5.83% | 16.3% |
| CN(C)/N=N/c1[nH]cnc1C(N)=O [Dacarbazine (DTIC-Dome)] | 117% and 112% | 110% | 108% | 107% | 97.6% | 108% | 107% | 112% |
| CNC1CCC(N(Cc2cccc(-c3ccncc3)c2)C(=O)c2sc3ccccc3c2Cl)CC1 (stereo not drawn) [Smoothened Agonist (SAG) HCl] | 18.8% and 30.6% | 29.8% | 53.8% | 51.4% | 36.6% | 48.6% | 3.18% | 26.1% |
| CCCCNc1ncc2c(-c3ccc(CN4CCN(C)CC4)cc3)cn([C@H]3CC[C@H](O)CC3)c2n1 | 5.45% and 6.26% | 6.13% | 8.07% | 5.67% | 0.26% | 0.23% | 1.56% | 5.54% |
| CN1CCC(=C2c3ccccc3CCn3c(C=O)cnc32)CC1 [Alcaftadine] | 102% and 104% | 100% | 100% | 94.7% | 99.7% | 99.4% | 109% | 97.4% |
| CC(C)=CCC[C@](C)(O[C@@H]1O[C@H](CO)[C@@H](O)[C@H](O)[C@H]1O)[C@H]1CC[C@]2(C)[C@@H]1[C@H](O)C[C@@H]1[C@@]3(C)CC[C@H](O[C@@H]4O[C@H](CO)[C@@H](O)[C@H](O)[C@H]4O[C@@H]4O[C@H](CO)[C@@H](O)[C@H](O)[C@H]4O)C(C)(C)[C@@H]3CC[C@]12C [Ginsenoside Rd] | 99.2% and 91.3% | 93.4% | 94% | 96.8% | 91.8% | 94.5% | 88% | 103% |
| COc1cc(O)c(C(=O)/C=C/c2ccccc2)c(OC)c1 [Flavokawain B] | 23.3% and 39% | 58% | 34.5% | 39% | 22.6% | 11.3% | 22.8% | 25.2% |
| O=C(c1cncc(Br)c1)N1CCC(N2CCCC2)CC1 | 103% and 100% | 98.7% | 106% | 100% | 101% | 101% | 104% | 120% |
| Cc1cc(Nc2cc(N3CCN(C)CC3)nc(/C=C/c3ccccc3)n2)n[nH]1 | 19.4% and 23.7% | 18.3% | 36% | 26.5% | 2.58% | 5.88% | 6.21% | 14.9% |
| CC(C)=CCCC(C)=CCCC(C)=CCCC(C)=CCC1=C(C)C(=O)c2ccccc2C1=O [Vitamin K2] | 93.6% and 95.4% | 102% | 82.8% | 92.6% | 87.7% | 101% | 88.6% | 89.1% |
| COc1ccc(CCC(=O)c2c(O)cc(O[C@@H]3O[C@H](CO)[C@@H](O)[C@H](O)[C@H]3O[C@@H]3O[C@@H](C)[C@H](O)[C@@H](O)[C@H]3O)cc2O)cc1O [Neohesperidin dihydrochalcone (Nhdc)] | 107% and 83.6% | 84.9% | 82.7% | 90.5% | 82.3% | 86.8% | 89.6% | 84.9% |

| SMILES | cell viability ([1]; SRSF2 genotype: SRSF2 P95H/wt) | cell viability ([1]; SRSF2 genotype: SRSF2 wt/wt) | cell viability ([2]; SRSF2 genotype: SRSF2 P95H/wt) | cell viability ([2]; SRSF2 genotype: SRSF2 wt/wt) | cell viability ([3]; SRSF2 genotype: SRSF2 P95H/wt) | cell viability ([3]; SRSF2 genotype: SRSF2 wt/wt) | cell viability ([4]; SRSF2 genotype: P95H/wt) | cell viability ([4]; SRSF2 genotype: wt/wt) |
| --- | --- | --- | --- | --- | --- | --- | --- | --- |
| CCCNC[C@]1(O)[C@H](C)O[C@@H](O[C@H]2[C@H](C)[C@@H](O[C@@H]3O[C@H](C)C[C@H](N(C)C)[C@H]3O)[C@](C)(O)C[C@@H](C)CN[C@H](C)[C@@H](O)[C@](C)(O)[C@@H](CC)OC(=O)[C@@H]2C)C[C@@]1(C)OC [Tulathromycin A] | 101% and 105% | 104% | 101% | 107% | 100% | 106% | 99.9% | 99% |
| CCCCCCCCC(=O)O [Nonanoic acid] | 98.3% and 102% | 102% | 108% | 106% | 98.4% | 102% | 107% | 97% |
| O=C(O)c1ccc(O)cc1 [4-Hydroxybenzoic acid] | 93.3% and 100% | 98.8% | 93.4% | 97.5% | 98.4% | 99.5% | 87% | 102% |
| NCCCCCC(=O)O | 99% and 100% | 99.6% | 101% | 98.5% | 103% | 105% | 113% | 99% |
| O=C1CC(c2ccc(O)cc2)Oc2cc(O)ccc21 (stereo not drawn) [Liquiritigenin] | 99.3% and 104% | 106% | 116% | 93.6% | 99.8% | 104% | 121% | 99.3% |
| CCN[C@H]1CN(CCCOC)S(=O)(=O)c2sc(S(N)(=O)=O)cc21 [Brinzolamide] | 87.4% and 79.5% | 85.7% | 83.7% | 88.2% | 83.2% | 86.5% | 84.2% | 90.2% |
| O=C(/C=C/c1ccc(O)cc1)OC[C@H]1O[C@@H](Oc2c(-c3ccc(O)cc3)oc3cc(O)cc(O)c3c2=O)[C@H](O)[C@@H](O)[C@@H]1O [Tiliroside] | 99.3% and 99.1% | 95.3% | 98.9% | 109% | 100% | 105% | 104% | 111% |
| O=c1c(O)c(-c2ccc(O)cc2O)oc2cc(O)cc(O)c12 [Morin hydrate (Aurantica)] | 94.3% and 106% | 106% | 108% | 108% | 107% | 107% | 107% | 102% |
| O=C(/C=C/c1ccc(O)c2c1[C@H](C(=O)O[C@H](Cc1ccc(O)c(O)c1)C(=O)O)[C@@H](c1ccc(O)c(O)c1)O2)O[C@H](Cc1ccc(O)c(O)c1)C(=O)O [Salvianolic acid B] | 96.5% and 101% | 101% | 101% | 108% | 96.7% | 103% | 98.9% | 97.8% |
| CC1CCC2(OC1)OC1CC3C4CCC5CC(OC6OC(CO)C(O)C(O)C6OC6OC(CO)C(O)C(O)C6O)CCC5(C)C4CCC3(C)C1C2C (stereo not drawn) [Timosaponin A3] | 7.72% and 10% | 28.3% | 3.39% | 3.93% | 1.66% | 0.73% | 0.43% | 0.73% |
| CCN(CC)CC(=O)Nc1c(C)cccc1C [Lidocaine hydrochloride] | 102% and 103% | 106% | 101% | 107% | 99.3% | 102% | 100% | 97.1% |
| CC[C@H](C)n1cc(C)c2c(C(=O)NCc3c(C)cc(C)[nH]c3=O)cc(-c3ccc(N4CCNCC4)nc3)cc21 | 78.3% and 82.1% | 78.2% | 80.9% | 94.6% | 81.6% | 81.7% | 68% | 75.4% |
| CC(C)(C)c1[nH]cnc1/C=c1\[nH]c(=O)/c(=C/c2ccccc2)[nH]c1=O [NPI-2358 (Plinabulin)] | 10.3% and 31% | 31.4% | 7.45% | 11% | 1.68% | 1.52% | 2.13% | 5.45% |
| CN(CCOc1ccc(CC2SC(=O)NC2=O)cc1)c1ccccn1 (stereo not drawn) [Rosiglitazone (Avandia)] | 101% and 90.7% | 85% | 89.6% | 101% | 90% | 96.6% | 94% | 101% |
| CCCCN1CCCC[C@H]1C(=O)Nc1c(C)cccc1C [Levobupivacaine HCl] | 82.7% and 79.1% | 80.2% | 82.3% | 85.1% | 83.5% | 88.7% | 82.3% | 90.8% |
| C[C@](N)(Cc1ccc(O)c(O)c1)C(=O)O [Methyldopa (Aldomet)] | 90.6% and 100% | 100% | 97.2% | 104% | 98.3% | 101% | 98.4% | 96.6% |
| COC1=C(OC)C(=O)C(CCCCCCCCCCO)=C(C)C1=O [Idebenone] | 78.7% and 86.7% | 86.9% | 85.6% | 89.6% | 88% | 88.7% | 68.8% | 75.2% |
| O=C(Nc1ccc(-c2ccnc(Nc3ccc(N4CCOCC4)cc3)n2)cc1)C1CCCN1 (stereo not drawn) | 89.5% and 97.2% | 89.5% | 72.2% | 73.5% | 35.5% | 22.4% | 43.1% | 39.2% |
